Measured values as given in article PMC5540273 (PLoS ONE, 2017).

Experiments:
Conditions in all cases: concentration: 1 μM, replicates: in singlicate; n = 1
EPHB3 = test system: EPHB3
EPHB4 = test system: EPHB4
EPHB6 = test system: EPHB6
ERBB2 = test system: ERBB2
ERBB3 = test system: ERBB3
ERBB4 = test system: ERBB4
ERK1 = test system: T1, ERK1
T1 construct: gene MAPK3

ERK2 = test system: T2, ERK2
T2 construct: gene MAPK1

ERK3 = test system: T3, ERK3
T3 construct: gene MAPK6

ERK4 = test system: T4, ERK4
T4 construct: gene MAPK4

ERK5 = test system: T5, ERK5
T5 construct: gene MAPK7

ERK8 = test system: T6, ERK8
T6 construct: gene MAPK15

ERN1 = test system: ERN1
FAK = test system: T7, FAK
T7 construct: gene PTK2

FER = test system: FER
FES = test system: FES
FGFR1 = test system: FGFR1
FGFR2 = test system: FGFR2
FGFR3 = test system: FGFR3
FGFR4 = test system: FGFR4
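Further: KINOMEscan kinase panel screen.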

SMILES | %Inh (EPHB3) | %Inh (EPHB4) | %Inh (EPHB6) | %Inh (ERBB2) | %Inh (ERBB3) | %Inh (ERBB4) | %Inh (ERK1) | %Inh (ERK2) | %Inh (ERK3) | %Inh (ERK4) | %Inh (ERK5) | %Inh (ERK8) | %Inh (ERN1) | %Inh (FAK) | %Inh (FER) | %Inh (FES) | %Inh (FGFR1) | %Inh (FGFR2) | %Inh (FGFR3) | %Inh (FGFR4)
Cl.c1ccc(Cn2cnc3cc(Nc4ncnc5ccccc45)ccc32)cc1 [GW272142] | 12% | 13% | 80% | 38% | 0% | 33% | 0% | 0% | 19% | 0% | 1% | 0% | 1% | 0% | 21% | 0% | 0% | 0% | 14% | 3%
Cc1ccccc1COc1cc(-n2cnc3cc(Cl)ccc32)sc1C(N)=O [GW813349] | 0% | 10% | 17% | 14% | 54% | 0% | 1% | 0% | 0% | 0% | 0% | 9% | 0% | 5% | 0% | 2% | 12% | 3% | 0% | 0%
O=C(Nc1n[nH]c2cc(-c3ccccc3F)ccc12)C1CC1 [SB-733371] | 0% | 5% | 0% | 0% | 0% | 18% | 0% | 0% | 0% | 0% | 16% | 43% | 0% | 0% | 0% | 1% | 1% | 0% | 0% | 0%
CCS(=O)(=O)c1ccc(OC)c(Nc2ncc(-c3ccc(F)cc3)o2)c1.Cl [GW591947] | 0% | 0% | 0% | 13% | 0% | 0% | 8% | 7% | 13% | 21% | 0% | 0% | 8% | 0% | 29% | 0% | 3% | 0% | 0% | 12%
Cl.NS(=O)(=O)c1cccc(Nc2cc(-c3ccc(F)cc3)n[nH]2)c1 [GW824645] | 0% | 0% | 0% | 4% | 17% | 0% | 0% | 0% | 0% | 0% | 0% | 3% | 21% | 0% | 41% | 0% | 0% | 0% | 0% | 0%
CCCC(=O)Nc1n[nH]c2ncc(-c3cccc4ccccc34)cc12 [SB-642057] | 0% | 0% | 41% | 11% | 0% | 26% | 8% | 0% | 0% | 22% | 0% | 0% | 0% | 8% | 3% | 0% | 0% | 0% | 0% | 19%
O=C(Nc1ccc2c(c1)OCO2)NC1CCN(c2ccnc(NCc3ccc(F)cc3)n2)CC1 [GSK1379859] | 15% | 0% | 4% | 35% | 0% | 43% | 0% | 0% | 9% | 3% | 0% | 0% | 0% | 0% | 8% | 0% | 4% | 0% | 0% | 0%
Cc1cc(Nc2nc(-c3cccc(C)n3)nc3ccccc23)ccn1 [GW872411] | 0% | 0% | 0% | 0% | 0% | 0% | 0% | 0% | 0% | 0% | 3% | 13% | 0% | 0% | 0% | 0% | 12% | 0% | 0% | 0%
CCc1nc(-c2cccc(C)c2)c(-c2ccncc2)s1 | 7% | 14% | 0% | 48% | 0% | 5% | 0% | 12% | 0% | 12% | 4% | 6% | 0% | 99.9% | 13% | 0% | 0% | 0% | 0% | 0%
COc1cc2nccc(Nc3cccc(Oc4ccccc4)c3)c2cc1OC.Cl [GW284543] | 0% | 0% | 79% | 24% | 66% | 31% | 18% | 0% | 0% | 10% | 26% | 13% | 8% | 23% | 30% | 4% | 17% | 26% | 6% | 8%
Cc1nc(N(C)[C@H]2CN(C(=O)CC#N)CC[C@H]2C)c2cc[nH]c2n1 | 6% | 9% | 19% | 7% | 0% | 0% | 8% | 13% | 5% | 19% | 7% | 1% | 12% | 0% | 0% | 9% | 1% | 6% | 0% | 0%
FC(F)(F)c1ccc(-c2ncn(CCCN3CCOCC3)c2-c2ccncc2)cc1 [SB-217780] | 0% | 9% | 18% | 16% | 0% | 47% | 0% | 0% | 7% | 0% | 0% | 1% | 26% | 1% | 9% | 4% | 90% | 0% | 6% | 1%
CN1C(=O)C(Nc2ccccc2)=C(c2ccccc2)C1=O [SB-300079] | 0% | 0% | 0% | 20% | 28% | 18% | 0% | 10% | 9% | 31% | 0% | 2% | 17% | 0% | 0% | 0% | 0% | 0% | 0% | 0%
OCCCNc1nccc(-c2c(-c3cccc(C(F)(F)F)c3)nn3cc(C(F)(F)F)ccc23)n1 [GW630813] | 0% | 10% | 0% | 19% | 12% | 40% | 0% | 0% | 0% | 0% | 0% | 0% | 0% | 0% | 8% | 0% | 0% | 0% | 0% | 0%
COc1ccc(Nc2nccc(N3CCC(NS(=O)(=O)c4ccc(NC(C)=O)cc4)C3)n2)cc1 (centres unmarked) [GSK1379729] | 35% | 25% | 28% | 20% | 18% | 0% | 20% | 10% | 6% | 0% | 0% | 53% | 0% | 0% | 24% | 5% | 8% | 29% | 18% | 98.5%
Cc1ccc(Oc2ccc(Nc3ncnc4cc[nH]c34)cc2C)cn1 | 26% | 28% | 53% | 100% | 24% | 29% | 0% | 26% | 0% | 7% | 5% | 0% | 21% | 8% | 15% | 23% | 10% | 0% | 4% | 11%
Cc1cccc(-c2nc(Nc3ccc4c(cnn4C)c3)c3ccccc3n2)n1 [GW876731] | 0% | 0% | 13% | 0% | 0% | 8% | 0% | 0% | 0% | 0% | 1% | 0% | 29% | 11% | 9% | 4% | 0% | 21% | 4% | 0%
Nc1nc(N)c2nc(-c3ccccc3)[nH]c2n1 [SKF-12778] | 0% | 13% | 39% | 22% | 4% | 0% | 7% | 5% | 6% | 0% | 0% | 41% | 11% | 6% | 14% | 0% | 16% | 32% | 21% | 12%
COc1ccc(-c2coc3ccc(-c4nnc(SCc5cccc(C#N)c5)o4)cc23)cc1 | 6% | 0% | 0% | 14% | 0% | 0% | 0% | 26% | 0% | 0% | 0% | 14% | 11% | 0% | 10% | 7% | 11% | 13% | 17% | 17%
CCS(=O)c1ccc(-c2coc3ccc(-c4nnc(C)o4)cc23)cc1 (centres unmarked) | 0% | 9% | 3% | 8% | 3% | 9% | 0% | 13% | 0% | 0% | 0% | 0% | 16% | 0% | 11% | 7% | 9% | 10% | 7% | 0%
Nc1nc(-c2ccccc2F)c(-c2ccnc3ccccc23)s1 [GW560459] | 0% | 1% | 0% | 71% | 0% | 36% | 10% | 0% | 0% | 0% | 0% | 0% | 0% | 0% | 13% | 0% | 0% | 0% | 0% | 75%
O=C(NCCNc1ccnc(Nc2ccc(F)cc2)n1)Nc1ccc2c(c1)OCO2 [GSK1379882] | 0% | 0% | 38% | 9% | 10% | 7% | 0% | 0% | 9% | 22% | 2% | 0% | 30% | 0% | 0% | 0% | 0% | 0% | 2% | 0%
